MITF inh – human MITF inhibition, primary screen. O75030. AlphaScreen MITF homodimerization, bead proximity signal. inhibition, % at 2.6 µM. hit rate 0.91% among 650,000. AID 1259374; in the data active means inhibition above about 50%;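 further: 0% = vehicle wells with protein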
GPR151 activ – activates the human receptor GPR151; activation, % at 11.2 µM; AID 1508602; PathHunter beta-arrestin GPR151 cells, luminescence; hit rate 1% among 650,000; in the data active means activation above about 4.9%;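 further: 0% = median of compound wells and 100% = cells with positive control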
Target sequence (Q8TDV0 whole entry, looked up): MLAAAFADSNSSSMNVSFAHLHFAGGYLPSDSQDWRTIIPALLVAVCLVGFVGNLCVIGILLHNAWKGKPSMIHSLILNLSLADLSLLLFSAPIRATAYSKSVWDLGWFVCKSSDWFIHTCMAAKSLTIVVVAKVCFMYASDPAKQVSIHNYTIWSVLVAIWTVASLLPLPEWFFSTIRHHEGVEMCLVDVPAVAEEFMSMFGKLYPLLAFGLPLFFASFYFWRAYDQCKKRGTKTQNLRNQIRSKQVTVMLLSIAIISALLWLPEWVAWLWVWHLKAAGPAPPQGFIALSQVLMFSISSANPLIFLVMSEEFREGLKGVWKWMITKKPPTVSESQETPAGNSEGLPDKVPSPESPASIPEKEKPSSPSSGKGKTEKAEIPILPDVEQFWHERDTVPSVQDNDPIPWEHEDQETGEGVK
FBW7 act – human FBW7 E3 ligase activation, primary screen | Q969H0 | AlphaScreen FBW7–phospho-cyclin E peptide binding, activator screen | normalized activity (activation), % at 26.1 µM | hit rate 0.13% among 650,000 | AID 1259310; in the data active means normalized activity above about 1.9%;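 further: purified mutant Fbw7 with reduced substrate affinity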
TEAD-YAP block – TEAD-YAP interaction inhibition | HEK-TIYL cells, TEAD-Gal4/YAP UAS-luciferase luminescence | inhibition, % at 9.12 µM | hit rate 1.4% among 640,000 | AID 1259422; in the data active means inhibition above about 32%;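 further: 0% = median of test compound wells and 100% = reference inhibitor wells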
MITF inh conf – confirmation of human MITF inhibitors. shares compounds with MITF inh. AlphaScreen MITF homodimerization, biotin/His-MITF beads. inhibition, % at 2.6 µM. hit rate 16% among 4,700;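 active means inhibition above a cutoff derived from the DMSO control wells, cut at about 28% in these data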;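 further: 0% = MITF dimer wells with DMSO only; inhibitors lower the bead chemiluminescence by keeping MITF from dimerizing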
AS interf DR – AlphaScreen optical interference, dose response counter-screen; AlphaScreen optical interference counterscreen, cell-free; shares compounds with MITF inh; hit rate 6% among 480; IC50, µM; call rule not given here
AlphaScreen intf2 – AlphaScreen optical interference, counter-screen; inhibition, % at 2.6 µM; shares compounds with MITF inh; hit rate 7.6% among 4,700; LysRS AlphaScreen counterscreen, signal interference, triplicate;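 active means inhibition above a cutoff derived from the DMSO control wells, cut at about 30% in these data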
An asterisk follows results filed as active. An excerpt weighted towards active compounds, which were near 3.4% of everything screened.

How did COc1cccc(OC)c1C(=O)NC(=S)Nc1cccnc1 do in these assays?
MITF inh: 13; GPR151 activ: 1; FBW7 act: 0; TEAD-YAP block: 7

How did CCc1nc2c(sc3cccc(F)c32)c(=O)n1CC(=O)NCc1ccc(Cl)cc1 do in these assays?
MITF inh: 55*; GPR151 activ: -1; FBW7 act: 0; TEAD-YAP block: -4; MITF inh conf: -5; AlphaScreen intf2: -5

Results for COCc1cc(C)nc(SCCN(C)C)c1C#N ?
MITF inh: 51*; GPR151 activ: 0; FBW7 act: 0; TEAD-YAP block: -4; MITF inh conf: 11; AlphaScreen intf2: 8

How did CCCCn1c(SC(CC)C(=O)Nc2ccc3c(c2)OCO3)nc2ccsc2c1=O (stereo unspecified) do in these assays?
MITF inh: 69*; GPR151 activ: -1; FBW7 act: 0; TEAD-YAP block: 2; MITF inh conf: 0; AlphaScreen intf2: 0

What do the screens show for `O=c1[nH]cc(N=Cc2ccc(O)cc2)c(=O)[nH]1`?
MITF inh: -2; GPR151 activ: -1; FBW7 act: 1; TEAD-YAP block: -1

Results for CCn1c(=N)n(CC(=O)c2ccc(C)cc2)c2ccccc21 ?
MITF inh: 7; GPR151 activ: -1; FBW7 act: 1; TEAD-YAP block: -17

How did O=C(C1CCCN(Cc2cccc(Cl)c2)C1)N1CCCCC1 (stereo unspecified) do in these assays?
MITF inh: 44; GPR151 activ: 1; FBW7 act: 0; TEAD-YAP block: -3

Results for COc1cc(CN2CCN(Cc3ccc(C(F)(F)F)cc3)CC2)cc2c1OCO2 ?
MITF inh: 61*; GPR151 activ: 1; FBW7 act: 0; TEAD-YAP block: -12; MITF inh conf: 3; AlphaScreen intf2: 37*

Results for COc1ncc(-c2cnc3ccc(NC4CCOCC4)nn23)c(OC)n1 ?
MITF inh: 68*; GPR151 activ: 1; FBW7 act: 0; TEAD-YAP block: -17; MITF inh conf: 12; AlphaScreen intf2: 26

Results for CC(C)(C)OC(=O)NCCC(=O)Oc1ccc2c3c(c(=O)oc2c1)CCCC3 ?
MITF inh: 7; GPR151 activ: -2; FBW7 act: 0; TEAD-YAP block: -5

How did O=C1N[C@@H](Cc2ccc(O)cc2)C(=O)N2CCN(C(=O)Oc3cccc4ccccc34)C[C@H]12 do in these assays?
MITF inh: 10; GPR151 activ: -1; FBW7 act: 0; TEAD-YAP block: 25

What do the screens show for `CCCCc1nc2ccccc2c(NC(=O)CNC2CCCCC2)c1CCC`?
MITF inh: 66*; GPR151 activ: -1; FBW7 act: 0; TEAD-YAP block: 9; MITF inh conf: 1; AlphaScreen intf2: 5

How did N#C/C(=C\c1ccc(-c2cccc([N+](=O)[O-])c2)o1)C(N)=O do in these assays?
MITF inh: 7; GPR151 activ: 1; FBW7 act: 0; TEAD-YAP block: 8

What do the screens show for `COC(=O)C1=C(C)n2nnnc2NC1c1cc2ccccc2o1` (stereo unspecified)?
MITF inh: 77*; GPR151 activ: 1; FBW7 act: 0; TEAD-YAP block: 11; MITF inh conf: 10; AlphaScreen intf2: 18

How did CCN(CC)CCNC(=O)c1ccc2c(=O)n(CCC3=CCCCC3)c(=S)[nH]c2c1 do in these assays?
MITF inh: 6; GPR151 activ: -1; FBW7 act: 0; TEAD-YAP block: -11

Results for CCC[n+]1cccc2cc(OC)ccc21 ?
MITF inh: -1; GPR151 activ: 1; FBW7 act: 0; TEAD-YAP block: 1

Results for Clc1ccc(CN2CCN(C3CC4CCC3C4)CC2)cc1 (stereo unspecified) ?
MITF inh: 79*; GPR151 activ: 0; FBW7 act: 0; TEAD-YAP block: -9; MITF inh conf: 16; AlphaScreen intf2: 18

How did C=CCNCC(O)COc1cc(Cl)ccc1Cl (stereo unspecified) do in these assays?
MITF inh: 53*; GPR151 activ: 1; FBW7 act: 0; TEAD-YAP block: 4; MITF inh conf: -11; AlphaScreen intf2: -3

High-throughput results from PubChem.
